# Measured values reported in PMC7819943, “Rice protein-binding microarrays: a tool to detect cis-acting elements near promoter regions in rice”.
# Whole data set: some 39,000 sequences, median “fluorescence intensity (a.u.)” near 4,300, cut for the highest 2% near 39,000. The sample holds the highest values, similar sequences and a random draw of the others, so the mix is not that of the screen.
# Biological target: T1, OsSMF1 (Oryza sativa, UniProt Q6ZLB0 1-436)
# T1 sequence: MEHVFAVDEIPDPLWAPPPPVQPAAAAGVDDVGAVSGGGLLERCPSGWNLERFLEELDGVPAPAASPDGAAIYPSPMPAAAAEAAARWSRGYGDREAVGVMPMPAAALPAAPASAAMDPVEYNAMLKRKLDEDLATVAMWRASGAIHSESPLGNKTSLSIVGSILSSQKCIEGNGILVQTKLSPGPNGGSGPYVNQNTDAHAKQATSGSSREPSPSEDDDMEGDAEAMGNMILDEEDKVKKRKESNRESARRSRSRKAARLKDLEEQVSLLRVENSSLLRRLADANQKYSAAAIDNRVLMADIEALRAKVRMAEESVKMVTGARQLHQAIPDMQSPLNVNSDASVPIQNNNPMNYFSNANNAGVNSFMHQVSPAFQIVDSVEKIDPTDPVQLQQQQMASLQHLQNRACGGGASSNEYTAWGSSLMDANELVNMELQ
# Experiment: protein-binding microarray (RPBM); PBS, 2% BSA, 51.3 ng/ul salmon testes DNA, 50 uM zinc acetate, 200 nM TF, 25 C, 1 h; high values mean tight binding
# Conditions: protein: recombinant; tags: N-terminal polyhistidine and DsRed monomer fusion (pET32a); chain copies: 2; label: CyDye5-dUTP incorporated in the synthesized complementary strand; 3' TTTTT single-stranded linker to array surface; dsDNA, one strand shown
# Procedure, shortened: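 Using Ni–NTA, transcription factors fused N-terminally to polyhistidine and DsRed were purified after expression in E. coli BL21-CodonPlus. These were incubated at 200 nM with a blocked, double-stranded custom Agilent array for 1 h at 25 °C in a buffer containing 50 µM zinc acetate, and the array was washed. The binding signal is per-feature fluorescence intensity (arbitrary units) on an Axon 4000B scanner.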
row,Sequence,binding signal
1,GGATCCGGGCATCTGGCTGCCCCGCCGCCACTCCGCCTAGCGGAGTCACCTAGTGCAG,3330 fluorescence intensity (a.u.)
2,GATGGCGGTTTTGCTGATGTGGCGTTGACGTGCCGACCCGCGGAGTCACCTAGTGCAG,13200 fluorescence intensity (a.u.)
3,CGGATTCTCGTCGGCTTCGGCGACCGGAAGAGGAGAGGAGCGGAGTCACCTAGTGCAG,3230 fluorescence intensity (a.u.)
4,GGGGTGAAAATGAATTAGATGCCACGTGCAGGTTCGCATGCGGAGTCACCTAGTGCAG,10000 fluorescence intensity (a.u.)
5,CCCCTACTATTTTCTAGGCTAGGAAGCGTGCGATCTTTTCCGGAGTCACCTAGTGCAG,3240 fluorescence intensity (a.u.)
6,GTGTAAAAGTTTTGACGTGTCACATCGGATATACGGACACCGGAGTCACCTAGTGCAG,15300 fluorescence intensity (a.u.)
7,TTATTTTGGTCAGTTGAAGTGTGGAAAATGGTGAAAATCTCGGAGTCACCTAGTGCAG,3880 fluorescence intensity (a.u.)
8,CCATCGCCGCCGCCCTCTTCTTCTTCTTCTTGCGAAGCAACGGAGTCACCTAGTGCAG,19100 fluorescence intensity (a.u.)
9,CTGGTCGGCGCGGGCACGCGCTTGCGGAGGCTGGGGAGTCCGGAGTCACCTAGTGCAG,39700 fluorescence intensity (a.u.)
10,TTAATACGTATGAATATATAAAGTTTATATATGCATGTACCGGAGTCACCTAGTGCAG,63000 fluorescence intensity (a.u.)
11,CTGTGTGAACAACAAATCAATGGCCACGTCATATATGTACCGGAGTCACCTAGTGCAG,16800 fluorescence intensity (a.u.)
12,CGCTGTGTATATATGTGCAGGTCCATCCATGAGAGGTTGACGGAGTCACCTAGTGCAG,34900 fluorescence intensity (a.u.)
13,TAAGGAGGGTGTTGGGAGGGTGGGAGCTTTGCTTGGGGTGCGGAGTCACCTAGTGCAG,3950 fluorescence intensity (a.u.)
14,GCCTCGTTTGATTGGTCACATGCATGGAAAGAGACTCACACGGAGTCACCTAGTGCAG,16700 fluorescence intensity (a.u.)
15,ACCAAATTTTAGCAATACCAAAATTTTGGCATAGTTGCCACGGAGTCACCTAGTGCAG,7010 fluorescence intensity (a.u.)
16,AATATAATGGCCGCTCGCTGATGGGTGCGTCATGCACCCTCGGAGTCACCTAGTGCAG,4060 fluorescence intensity (a.u.)
17,GTCACATCATCATGCATTAATAAAATGCCACGTCATCATCCGGAGTCACCTAGTGCAG,50000 fluorescence intensity (a.u.)
18,GAGTTAGCAGTGTTGACCACGGTCAAGGTGCCACGTCATCCGGAGTCACCTAGTGCAG,43000 fluorescence intensity (a.u.)
19,AAATGGATGATAAGTATAATTACTTAGAGCAAGTTTAATACGGAGTCACCTAGTGCAG,65500 fluorescence intensity (a.u.)
20,GCAACAGTGTTATGCAACAGTGTCATTCAGTCTCTACACACGGAGTCACCTAGTGCAG,32000 fluorescence intensity (a.u.)
21,TCACGCGTAGCTTCGCCGCTACGTGGCCTCGCGCACGTTACGGAGTCACCTAGTGCAG,5500 fluorescence intensity (a.u.)

row,Sequence,binding signal
1,ATATGGCCTTCGGTGGTATCCACGTAGAGCTTTACGTTAACGGAGTCACCTAGTGCAG,4810 fluorescence intensity (a.u.)
2,ATGTTTGAGCATGCAGCAAAGACAGATCTAACACTCAAGCCGGAGTCACCTAGTGCAG,3970 fluorescence intensity (a.u.)
3,CTCTCCTACAATAGGATGGACTATGTGACGTAGCACAATGCGGAGTCACCTAGTGCAG,7860 fluorescence intensity (a.u.)
4,GGTCCGGTGTGACACTGTGACCCCGCCGTAACCCCGTAACCGGAGTCACCTAGTGCAG,4060 fluorescence intensity (a.u.)
5,CTTCCATATATCCTTGTCACAAGCTAGCTCACAAAACTTCCGGAGTCACCTAGTGCAG,4680 fluorescence intensity (a.u.)
6,AATAAGTAAGGTGGTTTTAAAATTTGGGGAGAGCTAACAGCGGAGTCACCTAGTGCAG,39100 fluorescence intensity (a.u.)
7,TGGGCCCACCCCTCCACTCGCCCTCCTCTTCCCGCCACGTCGGAGTCACCTAGTGCAG,6190 fluorescence intensity (a.u.)
8,ACTCTGCCGGCAGGCGTACGTGTGTCCCGGCATTTGGTCGCGGAGTCACCTAGTGCAG,4500 fluorescence intensity (a.u.)
9,CCGTCACGGATGACACTTATCTGTGACGGGCTATAGTTGACGGAGTCACCTAGTGCAG,4260 fluorescence intensity (a.u.)
10,TTTATATAATAGTTACTTACTATACTATTAATACTTGATTCGGAGTCACCTAGTGCAG,16600 fluorescence intensity (a.u.)
11,ATGTCTCGTTATCTCCTAAACATGTCATTACACTGGAAACCGGAGTCACCTAGTGCAG,3240 fluorescence intensity (a.u.)
12,GCCTTCTTCCTCGCCTGCGGCCGTCTCCGCCACCTCGACCCGGAGTCACCTAGTGCAG,4040 fluorescence intensity (a.u.)
13,ACCACCACCACCACCATCGCACTCCCAACTCCCAAGCCGCCGGAGTCACCTAGTGCAG,3760 fluorescence intensity (a.u.)
14,ACACTCCAGCATAGTTAATGTTTACTGCTAGGAGGATTCACGGAGTCACCTAGTGCAG,25600 fluorescence intensity (a.u.)
15,ACGATCGGTGACGACGAGCGACGACGCGGCATGAAGACGCCGGAGTCACCTAGTGCAG,3300 fluorescence intensity (a.u.)
16,CGAAAATGATCTGACACTTATTCGAAAGCAACGTCACAAGCGGAGTCACCTAGTGCAG,4300 fluorescence intensity (a.u.)
17,ATCATCTAGTTAAGACTGTTTGTATGCAACTATGCATGTACGGAGTCACCTAGTGCAG,31400 fluorescence intensity (a.u.)
18,TAAAATCTAGATGCAATGAGTTATTTCATATGATTTGAAACGGAGTCACCTAGTGCAG,17000 fluorescence intensity (a.u.)
19,GATAAATATAGGAATGTTTATAATACTAAATTAATTTAATCGGAGTCACCTAGTGCAG,28300 fluorescence intensity (a.u.)
20,TGAGCTGCTTTTACACGTTGCTTTATTGACACTTGTTCACCGGAGTCACCTAGTGCAG,45500 fluorescence intensity (a.u.)
21,CCGCTCGTCGATTAGCCGGCCACGCCTCCCGCTCGTGAAGCGGAGTCACCTAGTGCAG,3680 fluorescence intensity (a.u.)
